Results published in PMC5540273 (PLoS ONE, 2017).

Columns and labels:
Settings in all cases: concentration: 1 μM,replicates: in singlicate; n = 1
MAPKAPK5 = tested on: MAPKAPK5
MARK1 = tested on: MARK1
MARK2 = tested on: MARK2
MARK3 = tested on: MARK3
MARK4 = tested on: MARK4
MAST1 = tested on: MAST1
MEK1 = tested on: T1, MEK1
T1 construct: gene MAP2K1

MEK2 = tested on: T2, MEK2
T2 construct: gene MAP2K2

MEK3 = tested on: T3, MEK3
T3 construct: gene MAP2K3

MEK4 = tested on: T4, MEK4
T4 construct: gene MAP2K4
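Also: KINOMEscan kinase panel screen.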

| Structure (SMILES) | %Inh (MAPKAPK5) [%] | %Inh (MARK1) [%] | %Inh (MARK2) [%] | %Inh (MARK3) [%] | %Inh (MARK4) [%] | %Inh (MAST1) [%] | %Inh (MEK1) [%] | %Inh (MEK2) [%] | %Inh (MEK3) [%] | %Inh (MEK4) [%] |
| --- | --- | --- | --- | --- | --- | --- | --- | --- | --- | --- |
| Cl.Cl.NC[C@H](CC1CCCCC1)NC(=O)c1ccc(-c2ccnc3[nH]ccc23)s1 [GSK1581428] | 0 | 26 | 58 | 74 | 24 | 0 | 0 | 17 | 93.8 | 54 |
| CNC(=O)c1ccccc1Nc1nc(Nc2cccc(CS(C)(=O)=O)c2)ncc1C.O=CO [GSK1520489] | 0 | 71 | 87 | 72 | 92.3 | 5 | 94.5 | 91.1 | 69 | 56 |
| CCn1c(-c2nonc2N)nc2cncc(CNC3CCNCC3)c21.Cl [SB-747651] | 0 | 0 | 0 | 2 | 0 | 21 | 0 | 1 | 16 | 40 |
| O=C1NCCc2[nH]c(-c3ccncc3)cc21 | 46 | 22 | 12 | 25 | 11 | 59 | 8 | 26 |  | 0 |
| Cl.c1ccc(Oc2ccc(Nc3ccnc4cc(-c5ccc(CN6CCNCC6)o5)ccc34)cc2)nc1 [GW567142] | 0 | 0 | 0 | 39 | 0 | 0 | 87 | 90.9 | 0 | 19 |
| Cc1ccc(Nc2ccnc(Nc3ccc4c(c3)CS(=O)(=O)C4)n2)cc1O.Cl [GW579362] | 0 | 0 | 17 | 0 | 5 | 0 | 84 | 62 | 92 | 90.9 |
| COC(=O)c1cccc(NC(=O)NC2CCN(c3ccnc(Nc4cc(OC)c(OC)c(OC)c4)n3)C2)c1 (stereo not drawn) [GSK1379767] | 0 | 0 | 0 | 0 | 7 | 15 | 0 | 17 | 0 | 26 |
